Experimental data: PubChem BioAssay AID504333 (National Center for Advancing Translational Sciences (NCATS), 2011)
About 16,000 (4.4%) of roughly 360,000 compounds were called active. Not shown: some 9% with an inconclusive outcome. The call rests on the fitted dose curve; in most records, active means well fitted inhibition curve with a large enough effect; inconclusive means small, poorly fitted or top-dose-only effect; inactive means no such curve, though single readings can be large or run the other way. This excerpt belongs to a sample that is enriched for actives.

Biological target: Bromodomain adjacent to zinc finger domain protein 2B (Homo sapiens) (UniProt Q9UIF8)
Experiment: qHTS Assay for Inhibitors of BAZ2B; further: nearly all actives have a fitted effect of over 60% in size
Settings: AlphaScreen BAZ2B-H3K14Ac peptide displacement; series mostly up to 114 µM; activity change, negative = inhibition: at the top concentration
In short: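 In this displacement format the biotinylated H3(5-23) peptide acetylated at Lys14 serves as ligand at 50 nM, with BAZ2B at 50 nM in PBS pH 7.4 containing 0.01% Tween-20. Donor and acceptor beads are 10 ug/mL final.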
On the % scale 0 is the no-effect control and ±100 the full control effect; potency means the concentration at half of the fitted maximal effect.

Chain of Bromodomain adjacent to zinc finger domain protein 2B (Homo sapiens) (Q9UIF8 whole entry, looked up, the tested form may be a part): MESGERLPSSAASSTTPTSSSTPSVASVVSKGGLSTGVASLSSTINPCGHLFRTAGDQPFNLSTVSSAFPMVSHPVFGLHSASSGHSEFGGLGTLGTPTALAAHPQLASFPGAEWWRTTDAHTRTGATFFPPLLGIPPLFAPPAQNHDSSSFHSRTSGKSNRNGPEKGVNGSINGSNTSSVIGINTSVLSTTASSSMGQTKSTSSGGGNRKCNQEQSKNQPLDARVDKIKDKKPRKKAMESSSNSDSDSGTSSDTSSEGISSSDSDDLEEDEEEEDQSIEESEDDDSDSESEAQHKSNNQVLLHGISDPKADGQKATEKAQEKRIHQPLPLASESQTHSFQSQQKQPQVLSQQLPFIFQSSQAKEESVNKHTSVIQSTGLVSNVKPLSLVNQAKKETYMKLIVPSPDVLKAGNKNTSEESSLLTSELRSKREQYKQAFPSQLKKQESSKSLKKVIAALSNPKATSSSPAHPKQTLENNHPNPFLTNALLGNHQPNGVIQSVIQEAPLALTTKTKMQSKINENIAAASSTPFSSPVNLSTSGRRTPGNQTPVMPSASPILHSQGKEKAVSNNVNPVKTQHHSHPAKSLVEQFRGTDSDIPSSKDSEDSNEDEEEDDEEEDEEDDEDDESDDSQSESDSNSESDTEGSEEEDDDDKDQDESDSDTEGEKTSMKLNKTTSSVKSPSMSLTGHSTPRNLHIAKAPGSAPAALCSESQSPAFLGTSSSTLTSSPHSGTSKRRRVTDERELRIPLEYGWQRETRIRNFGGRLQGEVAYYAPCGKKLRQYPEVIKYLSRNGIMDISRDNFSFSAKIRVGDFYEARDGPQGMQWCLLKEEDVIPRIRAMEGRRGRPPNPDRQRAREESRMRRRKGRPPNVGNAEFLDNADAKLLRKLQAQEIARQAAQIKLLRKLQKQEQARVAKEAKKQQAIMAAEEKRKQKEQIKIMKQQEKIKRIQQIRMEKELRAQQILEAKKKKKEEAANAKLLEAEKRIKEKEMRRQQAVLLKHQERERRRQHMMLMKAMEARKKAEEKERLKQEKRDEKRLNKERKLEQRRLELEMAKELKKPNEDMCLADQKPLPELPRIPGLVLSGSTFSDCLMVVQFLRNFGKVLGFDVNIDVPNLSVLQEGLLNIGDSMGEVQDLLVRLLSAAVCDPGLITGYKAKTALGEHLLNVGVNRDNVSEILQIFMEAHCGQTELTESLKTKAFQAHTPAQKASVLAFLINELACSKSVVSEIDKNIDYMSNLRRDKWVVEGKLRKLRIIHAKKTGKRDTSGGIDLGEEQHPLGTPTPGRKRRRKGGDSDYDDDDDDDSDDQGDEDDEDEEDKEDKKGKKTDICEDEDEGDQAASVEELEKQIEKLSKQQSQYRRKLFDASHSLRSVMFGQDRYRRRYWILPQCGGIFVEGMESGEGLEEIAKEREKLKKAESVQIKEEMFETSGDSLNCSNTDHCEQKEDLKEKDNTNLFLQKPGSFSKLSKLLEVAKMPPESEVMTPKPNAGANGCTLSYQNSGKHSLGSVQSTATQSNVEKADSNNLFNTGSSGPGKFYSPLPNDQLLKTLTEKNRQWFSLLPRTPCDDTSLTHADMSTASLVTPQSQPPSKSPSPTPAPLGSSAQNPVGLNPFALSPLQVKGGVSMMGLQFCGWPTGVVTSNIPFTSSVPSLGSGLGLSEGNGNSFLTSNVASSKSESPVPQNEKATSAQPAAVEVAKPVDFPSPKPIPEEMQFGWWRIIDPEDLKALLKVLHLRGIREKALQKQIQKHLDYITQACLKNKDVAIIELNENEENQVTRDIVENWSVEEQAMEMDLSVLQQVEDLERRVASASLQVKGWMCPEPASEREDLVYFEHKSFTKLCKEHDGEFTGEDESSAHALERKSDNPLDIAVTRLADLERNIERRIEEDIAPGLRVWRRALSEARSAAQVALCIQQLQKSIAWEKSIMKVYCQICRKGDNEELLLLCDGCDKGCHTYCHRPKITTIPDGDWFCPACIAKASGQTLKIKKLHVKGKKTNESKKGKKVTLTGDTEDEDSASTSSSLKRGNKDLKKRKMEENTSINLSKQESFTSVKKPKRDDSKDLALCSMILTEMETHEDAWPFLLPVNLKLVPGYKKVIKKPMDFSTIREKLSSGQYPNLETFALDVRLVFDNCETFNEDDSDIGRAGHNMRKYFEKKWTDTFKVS

Compound	activity change, negative = inhibition	Potency
CN(c1cccc(NC(=O)Nc2ccc(Cl)cc2)c1)S(C)(=O)=O	9.77% [at 57.1 µM] (inactive)	
COc1ccc(-c2onc(C)c2C)cc1S(=O)(=O)NCC1CCN(Cc2cccc(F)c2)CC1	-27.4% (inactive)	
O=C(Nc1n[nH]c(C(F)(F)F)n1)c1cccs1	-9.64% (inactive)	
CCc1nn(CC(=O)N2CCN(c3ccc(Cl)cc3)CC2)c(=O)c2cc3occc3n12	-29.9% (inactive)	
COc1ccc(NC(=O)N2CCC(Cc3ccccc3)CC2)cc1	-12.4% (inactive)	
COc1cccc(-c2n[nH]c3c2C(c2cccc(O)c2)N(C)C3=O)c1 (centres undefined)	-16% (inactive)	
NC(=O)NC(CC(=O)NNC(=O)c1ccccn1)c1ccc(Cl)cc1 (centres undefined)	3.2% (inactive)	
CCN(CCCNC(=O)Cn1ncc2c([nH]c3ccccc32)c1=O)c1cccc(C)c1	-10.1% (inactive)	
Cc1ccc(NC2=NC(c3ccccc3)n3c(nc(C)cc3=O)N2)cc1 (centres undefined)	12.2% (inactive)	
O=C(N/N=C/c1ccccc1O)C1CCCC1	12.8% (inactive)	
Cc1ccc(NC(=O)c2oc3ccccc3c2NC(=O)Cc2cccs2)cc1	-17.6% (inactive)	
C=CCOC(=O)C1=C[C@@H](c2ccccc2)C[C@@H](OCc2ccc(CO)cc2)O1	-1.46% (inactive)	
O=C(NC1CCCCC1)c1ccc2c(c1)N(Cc1ccc(Cl)cc1)C(=O)c1ccccc1S2=O (centres undefined)	-6.93% (inactive)	
Fc1ccc(Br)cc1/C=N/n1cnnc1	-0.0547% (inactive)	
Cc1ccc(Cc2nc3ccccc3nc2SCC(=O)Nc2cccc(C(F)(F)F)c2)cc1	-2.14% (inactive)	
COc1ccc(OC)c(-c2noc(N3CCN(c4cc(Cl)ccc4C)CC3)n2)c1	0.334% (inactive)	
CC(C)c1ccc(NC(=O)C2CCN(c3nc(-c4ccc(C(C)C)cc4)no3)CC2)cc1	17.5% (inactive)	
Cc1cc(-c2csc(N)n2)c(C)n1-c1ccccc1		44.7 µM (active)
C/C(=N\NC(=O)Cc1ccc(Br)cc1)c1cccnc1	-10.3% (inactive)	
Cc1ccc(CCNC(=O)C2CCN(c3nnc(-n4cccc4CNc4ccc(C)cc4)s3)CC2)cc1	-8.92% (inactive)	
Cc1ccc(OCCSc2nc3ccc(NC(=O)COc4ccc(C)cc4)cc3s2)cc1	0.408% (inactive)	
O=[N+]([O-])c1ccc(N2CCN(c3ccc(O)cc3)CC2)c(Cl)c1		20 µM (active)

Compound	activity change, negative = inhibition	Potency
CCC(=O)Nc1c(C(=O)N2CCN(c3ccc(F)cc3)CC2)oc2ccccc12	-0.938% [at 57.1 µM] (inactive)	
Cc1cc(=O)n2[nH]c(-c3cccc(Cl)c3)cc2n1	-1.33% (inactive)	
O=C(O)c1ccccc1NC(=O)c1ccccc1-c1ccccc1C(=O)O	1.8% (inactive)	
Cc1ccccc1-n1c(SCC(=O)Nc2cccc3ccccc23)nc(O)cc1=O	-38.7% (inactive)	
COc1cccc(CNC(=O)CSc2c3c(nc4cc(Cl)ccc24)CCCC3)c1	1.25% (inactive)	
CCOc1cc(/C=C2\SC(N3CCCCC3)=NC2=O)ccc1O	4.95% (inactive)	
Cc1ccc(NS(=O)(=O)c2ccc(N/N=C/c3ccccc3OCC(=O)O)c([N+](=O)[O-])c2)c(C)c1		7.94 µM (active)
CN(C)C(=O)c1coc2nc3ccccc3nc12	-3.28% (inactive)	
Cc1ccc(Nc2nnc(SCC(=O)c3cc4ccccc4o3)s2)cc1C	-32.6% (inactive)	
COc1ccc(-n2c(SCC(=O)Nc3sc4c(c3C#N)CCCC4)nnc2-c2ccc(O)cc2)cc1		79.4 µM (active)
COc1ccc(N2CCN(C(=O)c3c(C)oc4nc(C)nc(N5CCCC5)c34)CC2)cc1	4.5% [at 57.1 µM] (inactive)	
CCOC(=O)C1C(c2ccc(Cl)cc2)NC(=S)NC1(O)C(F)(F)F (centres undefined)	12.4% (inactive)	
CC(C)Sc1oc(-c2cccs2)nc1S(=O)(=O)c1ccc(Cl)cc1	-4.8% (inactive)	
CCCOc1cccc(C(=O)Nc2cccc(NC(=O)c3ccc(C(C)(C)C)cc3)c2)c1	-1.31% (inactive)	
COC(=O)CCCC1=CC2=CC(=O)C(C)(OC(=O)c3cccs3)C(=O)C2=CN1CC(C)C (centres undefined)	-15.3% (inactive)	
CN1CCN(c2oc(-c3ccc(COc4ccc(Cl)cc4)o3)nc2C#N)CC1		25.1 µM (active)
Cc1csc(NC(=O)C2=COCCO2)n1	11.9% (inactive)	
NNc1nc2c(Cl)cccc2s1		44.7 µM (active)
COc1ccc(N2CCN(C(=O)CSCc3nc(-c4ccccc4Cl)oc3C)CC2)cc1	4.75% (inactive)	
COc1cccc(NC(=O)NCCN2CCCCC2)c1	7.24% (inactive)	
Cc1cccc(C)c1Nc1c(-c2ccccc2O)nc2ncccn12	-2.78% (inactive)	
CCOc1ccc(-c2cc(C)n3nc(C(=O)Nc4ccc(C)c(C)c4)cc3n2)cc1	-6.73% (inactive)	

Compound	activity change, negative = inhibition	Potency
CCCCN(C)S(=O)(=O)c1ccc(C(=O)Nc2sc3c(c2C(N)=O)CC(C)(C)NC3(C)C)cc1	-0.53% (inactive)	
CCc1ccc(NC(=O)CN2C(=O)CCSc3ccc(S(=O)(=O)N4CCCC4)cc32)cc1	-4.59% (inactive)	
CCOc1cc(CNCc2ccccn2)ccc1OCC(=O)NC(C)(C)C		50.1 µM (active)
Cc1ccc(Cl)cc1N1CCN(C(=O)c2cnc3c(-c4ccc(F)cc4)c(C)nn3c2C)CC1	-6.09% (inactive)	
Brc1ccccc1C1Nc2cccc3cccc(c23)N1		44.7 µM (active)
O=C(c1ccc2ccccc2n1)N1CCN(c2ccccc2Cl)CC1		50.1 µM (active)
COc1ccccc1OCC(=O)OCc1cc(-c2ccco2)on1	12.1% (inactive)	
CSc1nc2ccc(S(=O)(=O)N3CCc4ccccc43)cc2s1	8.85% (inactive)	
O=[N+]([O-])c1ccc(N2CCN(CC(O)COc3ccccc3)CC2)cc1 (centres undefined)	-36.5% (inactive)	
Cc1cccc(N2CCN(C(=O)c3ccc4c(c3)CCN4S(=O)(=O)c3ccccc3)CC2)c1C	-22% (inactive)	
COc1ccc(NC(=O)CSc2nc(NS(=O)(=O)c3ccc(C)cc3)cc(=O)[nH]2)cc1		50.1 µM (active)
CN(CCOc1ccccc1)C(=O)c1cc(-c2ccco2)nc2ccccc12		44.7 µM (active)
CSc1ncccc1C(=O)N1CCCC(CCC(=O)NCc2ccccc2F)C1 (centres undefined)	-0.331% (inactive)	
O=C(CCN1C(=O)/C(=C/c2cccs2)SC1=S)NNC(=O)c1cccc(O)c1	-6.89% (inactive)	
CCOC(=O)N1CCc2c(sc3c2c(=O)n(-c2ccc(CC)cc2)c(=O)n3C)C1	2.66% (inactive)	
Cc1cccc(C)c1-n1c(C)cc(/C=C2\C(=O)NN(c3ccccc3)C2=O)c1C		14.1 µM (active)
O=C(CCOc1ccccc1)N(Cc1cccnc1)c1nc2ccc(Cl)cc2s1	-5.67% (inactive)	
Cc1nc2nc(NCc3cccc(Br)c3)[nH]n2c(=O)c1Cc1ccccc1	-11.6% (inactive)	
O=C(CC(NCc1cccnc1)C(=O)O)Nc1ccc(O)cc1 (centres undefined)	-2.04% (inactive)	
N#Cc1c(-c2ccccc2)c(-c2ccccc2)n[nH]c1=O	-11.4% (inactive)	
